Screens as filed in PubChem BioAssay.
Vc quorum ag: inducers of Vibrio cholerae quorum light production without autoinducers; V. cholerae BH1578 lux reporter, luminescence, 6 h; activation, % at 18.7 µM; 0.16% of 350,000 active; AID 588436; in the data active = activation mostly above about 9.7%, no sharp cut-off
Yp Topo-I inh: blocks Yersinia pestis topoisomerase I activity; AID 504884; 0.064% of 360,000 active; Y. pestis Topo-I cleavage product accumulation, plate reader; activity, % at 10 µM; in the data active = activity above about 50%, passing the limit was not always enough
CCHFV vOTU inh: blocks the CCHF virus ovarian tumor domain protease | inhibition, % at 11.5 µM | CCHFV vOTU protease, Pep-AMC fluorescence | 0.55% of 370,000 active; in the data active = inhibition above about 30%; also: 0% = vehicle wells with enzyme and 100% = no enzyme wells
MazEF act: activators of E. coli MazEF toxin-antitoxin RNase. P0AE70. FAM/BHQ RNA-DNA oligo cleavage fluorescence, 5 h. activation, % at 20 µM. 0.32% of 350,000 active. AID 504720; in the data active = activation above about 50%
Target sequence (P0AE70 whole entry, looked up): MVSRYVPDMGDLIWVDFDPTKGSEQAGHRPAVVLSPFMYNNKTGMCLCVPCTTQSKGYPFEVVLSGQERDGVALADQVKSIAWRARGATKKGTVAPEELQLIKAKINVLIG
PrPC surface inh: inhibitors of human cell surface prion protein PrPC. 0.43% of 370,000 active. P04156. TR-FRET read-out. inhibition, % at 13.8 µM; in the data active = inhibition above about 24%; also: 0% = median of the test wells and 100% = reference compound wells
DUSP3 inh: DUSP3 (human) phosphatase inhibition | P51452 | recombinant VHR phosphatase, pNPP absorbance | inhibition, % at 13.3 µM | 0.52% of 290,000 active | AID 1654; in the data active = inhibition above about 50%
Target sequence (P51452 whole entry, looked up): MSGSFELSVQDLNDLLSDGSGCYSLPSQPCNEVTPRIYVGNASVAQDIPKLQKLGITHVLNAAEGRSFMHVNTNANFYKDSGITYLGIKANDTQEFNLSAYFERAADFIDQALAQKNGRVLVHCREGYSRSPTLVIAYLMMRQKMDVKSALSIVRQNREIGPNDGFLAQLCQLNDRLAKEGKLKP
Numbers without * were called inactive; i = inactive; ? = inconclusive; · = no result given; + = active, no number. An excerpt weighted towards active compounds, which were near 1.8% of everything screened.

SMILES	Vc quorum ag	Yp Topo-I inh	CCHFV vOTU inh	MazEF act	PrPC surface inh	DUSP3 inh
CCCS(=O)(=O)N1CCC(C(=O)NCCCN(CC)c2cccc(C)c2)CC1	i	21.2	5.3	-2.0	7.1	-7.3
CC(=O)Nc1nc(C)c(Oc2ccc(Cl)cc2Cl)c(=O)[nH]1	16.7*	1.4	11.8	4.9	-0.9	4.6
O=C(Cc1ccc(Cl)cc1)Nc1ccccc1Sc1ccccc1	-0.6	?	-4.4	1.9	4.2	-7.9
CC1ON=C(c2ccc(F)cc2)NC1=O (centres undefined)	i	2.0	1.2	·	4.1	·
COc1cc(CCC(=O)N2CCN(c3ccc([N+](=O)[O-])cc3)CC2)cc(OC)c1OC	i	2.4	0.5	3.0	-18.7	56.9*
CSc1ncccc1C(=O)NCC1CCCCC1	i	1.0	-2.7	6.7	3.8	51.3*
CCCCN1C(=O)N2Cc3cc(OC)ccc3C2CS1(=O)=O (centres undefined)	·	·	-2.9	·	-6.6	·
O=S(=O)(c1cccc(-c2csc(-c3ccccc3)n2)c1)N1CCOCC1	-0.3	-4.3	7.5	-17.0	0.4	27.4
CCCNC(=O)N1[C@@H](CO)[C@H](c2ccc(C3=CCCC3)cc2)[C@@H]1CN(CC)S(=O)(=O)c1ccccc1[N+](=O)[O-]	·	·	4.3	·	-6.9	·
N#Cc1c(N)n(-c2cccc(C(=O)O)c2)c2nc3ccccc3nc12	3.7	6.4	-376.2	-69.0	-9.4	17.6
Cc1cccc(NC(=O)CCNC(=O)c2ccco2)c1	0.1	-2.6	-0.7	-15.1	11.1	50.8*
CCOc1cc(C(=O)NCc2ccc(C)cc2)ccc1OCC(=O)N1CCOCC1	i	2.7	-15.5	-5.4	-5.2	51.3*
COC(=O)c1ccccc1NC(=O)C(=O)NCc1ccncc1	0.1	-0.6	4.2	0.0	-3.0	56.3*
Cc1ccc2nc(SCC(=O)Nc3ccc4sc(C)nc4c3)c(C#N)cc2c1	-0.4	-1.6	-2.5	167.5*	1.1	-0.9
CCc1ccccc1NC(=O)C1CCC(=O)N(c2ccc(OC)cc2)C1c1ccc(OC)cc1 (centres undefined)	·	·	13.1	·	10.2	·
CCC1CCCCN1CCCNC(=O)c1ccc2c(c1)NC(=O)CS2 (centres undefined)	-0.7	1.6	4.9	10.1	-4.4	55.6*
S=c1nc(C2CC2)[nH]c2ccccc12	·	-5.4	8.9	-3.3	14.6	-13.2
COc1ccc(C2c3ccc(O)cc3Oc3ncn(CCN4CCOCC4)c(=N)c32)cc1 (centres undefined)	-0.3	-1.0	1.6	-48.7	-10.1	1.5
COCCn1c(-c2ccc(-c3ccc([N+](=O)[O-])cc3Br)o2)nc2c1c(=O)[nH]c(=O)n2CC(C)C	1.3	-6.3	-0.3	98.2*	3.3	2.8
CCN(CC)c1ccc(NC(=O)CN(C)Cc2cccs2)cc1	-0.5	28.6	6.4	4.6	-2.5	53.3*
FC(F)(F)c1ccc(CN2CCCCCC2)cc1	-1.7	2.1	-14.7	1.1	-6.2	51.6*
Cc1cc(OCCn2nc(C(=O)O)c3ccccc3c2=O)ccc1C(C)C	-0.2	83.2*	-1.7	-15.8	-6.3	39.0
O=c1c(Cl)c(N2CCN(S(=O)(=O)c3ccc(F)cc3)CC2)cnn1-c1cccc(Cl)c1	-11.1	0.7	-4.8	-1.8	-13.5	18.6
CC(C)C[C@H]1CN=C(Nc2ccccc2)N1CCCC1CCCC1	0.3	11.5	12.7	-0.2	1.9	55.4*
CCOc1ccc2c(c1)c1nc3ccccc3nc1n2C	-5.6	-1.0	10.2	97.7*	-1.3	17.2
SMILES	Vc quorum ag	Yp Topo-I inh	CCHFV vOTU inh	MazEF act	PrPC surface inh	DUSP3 inh
O=c1[nH]c2ccccc2nc1/C=C/c1ccccc1	-0.5	-3.6	-26.9	-6.2	-5.7	17.4
CC12CCC(=O)N1C(C(=O)Nc1nc3ccc(Cl)cc3s1)CS2 (centres undefined)	i	-0.5	-0.9	-0.5	-2.2	·
COc1cc(C2Nc3ccccc3C(=O)N2c2ccc(Cl)cc2)c(Cl)cc1OCC(=O)O (centres undefined)	i	-1.1	-69.8	0.2	-3.4	-17.2
Cn1ccc(C(=O)OCC(=O)Nc2cccc3ccccc23)n1	1.0	3.7	-8.4	-3.1	8.1	3.9
C[C@@H]1CN([C@@H](C)CO)C(=O)c2cc(Br)cnc2O[C@@H]1CN(C)C(=O)c1ccc(F)cc1	·	·	7.4	·	-0.7	·
CC(C)C(=O)NCCCc1ccccc1	i	-0.2	9.9	6.0	0.2	25.5
